High-throughput results from PubChem.
Gli-Sufu antag: antagonists of Gli-Sufu signaling; AID 588413; 340,000 compounds, 0.74% hits; inhibition, % at 5 µM; Sufu-KO-LIGHT fibroblasts, Gli luciferase reporter luminescence;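 active = inhibition above about 55%, limit read from the data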
NR2F2 inh: blocks human COUP-TFII nuclear receptor; HEK293T NGFI-A luciferase reporter, luminescence; inhibition, % at 8.6 µM; 370,000 compounds, 0.7% hits; AID 686940;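 active = inhibition above a per-plate cutoff, mean inhibition of test wells between control levels plus 3 SD, cut at about 38% in these data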;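 also: cells cotransfected with COUP-TFII expression vector driving the NGFI-A reporter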
GalR3 antagonist: blocks the human galanin receptor 3. HEK293 GalR3-CNG cAMP membrane potential fluorescence; galR3 body fused to GalR1 C-terminus. inhibition, % at 3 µM. 360,000 compounds, 0.44% hits;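 active = inhibition above the screen-wide average plus 3 SD, cut at about 13% in these data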;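 also: forskolin and galanin both at EC90 stimulate the cells; cAMP rise reported by CNG channel membrane potential dye signal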
Target sequence (O60755 1-299 limits assumed): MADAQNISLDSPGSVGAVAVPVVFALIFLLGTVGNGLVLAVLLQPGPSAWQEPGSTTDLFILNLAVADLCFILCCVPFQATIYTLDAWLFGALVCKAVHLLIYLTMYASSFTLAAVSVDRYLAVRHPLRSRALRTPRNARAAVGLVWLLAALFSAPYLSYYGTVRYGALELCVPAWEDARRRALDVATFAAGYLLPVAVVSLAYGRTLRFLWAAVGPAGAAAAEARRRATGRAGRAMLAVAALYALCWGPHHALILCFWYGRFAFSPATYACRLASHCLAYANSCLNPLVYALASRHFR
Jurkat NFkB inh: inhibitors of the PMA/ionomycin-induced NF-kB reporter in Jurkat cells. AID 435003. inhibition, % at 4 µM. PMA/ionomycin-induced NF-kB luciferase reporter, luminescence. 330,000 compounds, 0.53% hits; in the data active = inhibition above about 50%
697 NFkB inh: inhibitors of the PMA/ionomycin-induced NF-kB reporter in 697 B cells | 330,000 compounds, 0.33% hits | inhibition, % at 4 µM | 697 B-cell NF-kB luciferase reporter, 16 h; in the data active = inhibition above about 35%
Gli antag conf: confirmation of Gli-SUFU pathway antagonists; inhibition, % at 5 µM; shares compounds with Gli-Sufu antag; 2,500 compounds, 40% hits; Sufu-KO-LIGHT cells, Gli luciferase reporter, luminescence;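 active = mean inhibition at 5 µM reaching about 45%, limit read from the data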
SufuKO cytotox: cytotoxic in Gli-SUFU antagonist counter-screen; cytotoxicity, % at 5 µM; 2,500 compounds, 32% hits; shares compounds with Gli-Sufu antag; Sufu-KO-LIGHT cells cytotoxicity, ATP luminescence; AID 651994;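 active = mean cytotoxicity at 5 µM above about 25%, limit read from the data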;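 also: cells exposed to compound overnight for roughly 16 to 18 hours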
Wnt3a counter: counter-screen for Gli-SUFU antagonists: Wnt3a reporter inhibition; shares compounds with Gli-Sufu antag; Wnt-LIGHT cells, Wnt3a-driven luciferase reporter, luminescence; inhibition, % at 6.25 µM; 2,500 compounds, 20% hits; AID 651995;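 active = mean inhibition above about 25%, limit read from the data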
A number is an active result; i = inactive; nt = no result given. Hits are enriched below; roughly 2% of the tested compounds scored in any of these assays.

SMILES	Gli-Sufu antag	NR2F2 inh	GalR3 antagonist	Jurkat NFkB inh	697 NFkB inh	Gli antag conf	SufuKO cytotox	Wnt3a counter
O=C(N/N=C/c1cn(CCOc2ccccc2)c2ccccc12)c1ccncc1	i	i	i	i	i	i	i	i
CCc1cccc(NC(=O)C2CCCN2S(=O)(=O)c2cccc3cccnc23)c1 (stereo not given)	i	i	i	i	i	i	i	i
Clc1ccc(-c2c[n+](Cc3ccc(Cl)cc3Cl)c3n2CCCCC3)cc1	65.5	i	i	i	i	74.6	30.4	i
COCCCN1C(=O)[C@H](CC(=O)NCc2cccs2)[C@]2(C(=O)OC)CCCCC=C12	nt	i	nt	nt	nt	nt	nt	nt
CC1CN(C)C(C)C/C1=N\Oc1ccc([N+](=O)[O-])cc1 (stereo not given)	i	i	i	i	i	nt	nt	nt
C=CCn1c(CCn2c3ccccc3c3ccccc32)n[nH]c1=S	i	i	i	i	i	nt	nt	nt
COc1ccc(-c2cc(C(F)(F)F)nc(N)n2)cc1	i	i	i	i	i	nt	nt	nt
CN1CCN(c2ccc(-c3csc(N4CCC(C(N)=O)CC4)n3)cc2)CC1	nt	i	nt	nt	nt	nt	nt	nt
Cc1cc(C(=O)NCc2ccccc2)no1	89	i	i	i	i	i	i	i
COc1ccc(N/N=C(\C#N)C(N)=O)cc1	i	i	i	i	i	nt	nt	nt
COc1ccc2nc(NC(=O)c3ccc(F)cc3)sc2c1	i	i	i	i	i	nt	nt	nt
Cc1ccc(N2CC(c3nc4ccccc4[nH]3)CC2=O)c(C)c1 (stereo not given)	i	i	nt	i	i	i	i	i
O=S(=O)(c1cccs1)N1CCC(c2cn3ccccc3n2)CC1	nt	i	nt	nt	nt	nt	nt	nt
Cc1nc2ccccc2nc(C)c1=NOCc1ccc(C#N)cc1	i	i	i	i	i	nt	nt	nt
COC(=O)c1c(C)oc2ccc(N(C(=O)c3ccncc3)S(=O)(=O)c3ccc(C)cc3C)cc12	61.4	i	i	i	i	48.8	27.0	36.2
O=C(NC1CCCC1)c1cc(COc2ccc3ncccc3c2)on1	i	nt	nt	i	i	63	i	i
Cc1ccc(OCc2cc(C(=O)NC3CCCCC3)no2)cn1	57	i	i	i	i	i	i	i
O=C(C1CCCCC1)N1CCN(c2ccnc3cc(Cl)ccc23)CC1	i	i	i	i	i	57	i	i
O=C(N/N=C/c1ccccn1)c1[nH]c2ccc([N+](=O)[O-])cc2c1-c1ccccc1	56.3	i	i	i	i	i	i	i
Cc1cc(C)c(OCC(=O)Nc2ccc(S(=O)(=O)N3CCCC3)cc2)c(C)c1	98	i	i	i	i	i	25	i
Cc1ccc(-c2csc(NC(=O)CN3CCOCC3)n2)cc1	i	i	i	i	i	nt	nt	nt
O=C(CCNC(=O)C1CCN(S(=O)(=O)c2ccc(F)cc2)CC1)NCc1ccc(Cl)cc1	61	i	i	i	i	i	i	i
O=[N+]([O-])c1ccc(N2CCN(Cc3ccccc3)CC2)s1	i	i	i	i	i	i	i	i
O=C(NCC(c1ccccc1)c1ccccc1)[C@H](Cc1c[nH]c2ccccc12)NC1(C(=O)NC2CCCCC2)CCCC1	nt	i	nt	nt	nt	nt	nt	nt
CCOC(=O)[C@]12CCCCC/C=C\1N(CCc1ccc(Cl)cc1)C(=O)[C@H]2CC(=O)NCc1ccc(C)o1	nt	i	nt	nt	nt	nt	nt	nt
CC(C)Oc1ccc(CCNC(=O)C2CCC(=O)N(Cc3cccc(F)c3)C2)cc1 (stereo not given)	57	i	i	i	i	i	i	i
COCCCNC(=S)N1CCN(S(=O)(=O)c2ccc(OC)cc2)CC1	69	i	i	i	i	i	i	i
Cc1ccc(-c2nnc(SCC(=O)Nc3ccc4c(c3)OCCO4)n2-c2ccc(C)cc2)cc1	nt	i	nt	nt	nt	nt	nt	nt
